Data on 1 sequence can be found in paper PMC7862700, “An all-to-all approach to the identification of sequence-specific readers for epigenetic DNA modifications on cytosine”.

Common to all, as to assay: DAPPL (digital affinity profiling via proximity ligation, sequencing); 10 mM Tris-HCl pH 7.5, 50 mM NaCl, 1 mM DTT, 4% glycerol, room temperature, 30 min; GST-TFs on glutathione beads, 16-mer random dsDNA library, 0.1% formaldehyde crosslink after washing; high values mean tight binding
One assay addresses T1, FEV (Homo sapiens, UniProt Q99581 1-238).
T1 sequence: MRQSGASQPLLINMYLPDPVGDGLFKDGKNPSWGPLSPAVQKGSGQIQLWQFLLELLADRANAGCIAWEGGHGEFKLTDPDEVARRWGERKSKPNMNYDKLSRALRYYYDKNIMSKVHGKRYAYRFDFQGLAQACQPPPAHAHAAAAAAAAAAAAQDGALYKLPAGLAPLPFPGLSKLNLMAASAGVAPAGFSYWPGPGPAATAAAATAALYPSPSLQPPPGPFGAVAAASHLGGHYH
The conditions noted are these: protein: recombinant; tags: N-terminal GST; dsDNA, one strand shown. An outline of the steps:
(§1)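 Binding signal is each hexamer's read frequency for a factor divided by its frequency in the tag-only sample. The factors were GST-fused human transcription factors from yeast, captured on glutathione beads, DNA-barcoded and pooled with that sample. Pools were incubated with 200 nmole of a random double-stranded 16-mer DNA library in Tris/NaCl/DTT/glycerol buffer at room temperature for 30 min, then washed, crosslinked with 0.1% formaldehyde, proximity-ligated with BsaI/T4 ligase (1 h, 37 °C), PCR-amplified and sequenced on an Illumina NextSeq500.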

The target in the next assay is ETV5 (Homo sapiens, UniProt P41161 1-510). The conditions noted are these: protein: recombinant; tags: N-terminal GST; dsDNA, one strand shown. An outline of the steps: as §1
ETV5, sequence (P41161 whole entry): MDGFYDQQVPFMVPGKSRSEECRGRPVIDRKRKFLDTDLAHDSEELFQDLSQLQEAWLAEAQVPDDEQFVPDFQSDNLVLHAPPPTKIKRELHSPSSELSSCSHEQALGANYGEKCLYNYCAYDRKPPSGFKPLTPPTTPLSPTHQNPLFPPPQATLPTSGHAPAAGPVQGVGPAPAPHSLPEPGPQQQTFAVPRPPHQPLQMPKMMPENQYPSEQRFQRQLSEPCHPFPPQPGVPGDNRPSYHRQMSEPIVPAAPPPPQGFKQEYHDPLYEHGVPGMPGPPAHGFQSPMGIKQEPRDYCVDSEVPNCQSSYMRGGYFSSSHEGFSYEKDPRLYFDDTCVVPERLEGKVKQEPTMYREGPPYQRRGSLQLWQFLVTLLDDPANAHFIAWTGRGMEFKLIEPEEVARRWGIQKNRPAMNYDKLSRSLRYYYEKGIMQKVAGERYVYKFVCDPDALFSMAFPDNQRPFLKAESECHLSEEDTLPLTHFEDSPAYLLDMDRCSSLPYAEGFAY
Another assay concerns the target HSF1 (Homo sapiens, UniProt Q00613 1-529). The settings on record: protein: recombinant; tags: N-terminal GST; chain copies: 3; dsDNA, one strand shown. The method in brief:
as §1

Another assay has as its target T2, SPIC (Homo sapiens, UniProt Q8N5J4 1-248).
T2 sequence: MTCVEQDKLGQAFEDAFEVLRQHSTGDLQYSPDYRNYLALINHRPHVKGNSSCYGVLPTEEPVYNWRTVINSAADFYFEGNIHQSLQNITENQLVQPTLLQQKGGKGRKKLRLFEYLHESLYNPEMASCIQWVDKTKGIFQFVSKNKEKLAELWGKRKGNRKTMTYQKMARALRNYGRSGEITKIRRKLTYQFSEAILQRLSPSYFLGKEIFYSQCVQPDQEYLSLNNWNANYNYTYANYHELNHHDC
The conditions noted are these: protein: recombinant; tags: N-terminal GST; dsDNA, one strand shown. An outline of the steps: as §1

Another assay has as its target ELF4 (Homo sapiens, UniProt Q99607 1-663). The conditions noted are these: protein: recombinant; tags: N-terminal GST; dsDNA, one strand shown. The method in brief:
as §1

The next assay has as its target T3, ELK4 (Homo sapiens, UniProt P28324-2 1-405).
T3 sequence: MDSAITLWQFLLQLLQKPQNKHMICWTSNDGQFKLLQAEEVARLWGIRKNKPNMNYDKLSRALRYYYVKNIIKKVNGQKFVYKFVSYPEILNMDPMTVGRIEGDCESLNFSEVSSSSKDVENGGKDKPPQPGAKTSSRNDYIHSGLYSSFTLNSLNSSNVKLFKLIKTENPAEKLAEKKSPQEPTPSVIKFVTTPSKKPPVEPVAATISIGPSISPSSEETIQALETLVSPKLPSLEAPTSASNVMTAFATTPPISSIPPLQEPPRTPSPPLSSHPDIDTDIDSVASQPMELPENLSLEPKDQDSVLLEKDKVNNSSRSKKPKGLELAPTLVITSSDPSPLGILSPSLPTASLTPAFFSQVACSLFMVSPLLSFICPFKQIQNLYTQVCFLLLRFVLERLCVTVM
The conditions noted are these: protein: recombinant; tags: N-terminal GST; dsDNA, one strand shown. The method in brief:
as §1

The target in a further assay is T4, ETV2 (Homo sapiens, UniProt O00321 1-342).
T4 sequence: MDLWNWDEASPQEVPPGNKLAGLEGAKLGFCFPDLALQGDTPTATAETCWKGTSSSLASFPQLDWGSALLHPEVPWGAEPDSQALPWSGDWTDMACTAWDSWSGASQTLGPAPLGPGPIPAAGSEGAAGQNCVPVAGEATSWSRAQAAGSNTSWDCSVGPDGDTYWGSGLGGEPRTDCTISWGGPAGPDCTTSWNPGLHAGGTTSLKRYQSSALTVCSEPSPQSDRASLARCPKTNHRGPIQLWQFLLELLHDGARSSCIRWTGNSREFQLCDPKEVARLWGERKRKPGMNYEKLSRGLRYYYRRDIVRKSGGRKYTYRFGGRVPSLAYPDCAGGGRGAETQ
The conditions noted are these: protein: recombinant; tags: N-terminal GST; dsDNA, one strand shown. The method in brief: as §1

A further assay deals with T5, ELF3 (Homo sapiens, UniProt P78545 1-371).
T5 sequence: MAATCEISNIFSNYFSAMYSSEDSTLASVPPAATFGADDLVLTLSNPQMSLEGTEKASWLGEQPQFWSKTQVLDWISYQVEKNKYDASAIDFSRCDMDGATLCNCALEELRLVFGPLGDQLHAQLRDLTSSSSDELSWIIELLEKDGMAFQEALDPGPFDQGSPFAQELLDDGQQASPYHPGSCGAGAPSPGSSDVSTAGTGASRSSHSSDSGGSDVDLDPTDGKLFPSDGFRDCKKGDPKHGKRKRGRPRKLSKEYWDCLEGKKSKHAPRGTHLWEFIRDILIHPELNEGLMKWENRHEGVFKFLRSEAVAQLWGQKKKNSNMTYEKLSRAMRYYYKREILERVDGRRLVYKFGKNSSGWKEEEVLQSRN
The settings on record: protein: recombinant; tags: N-terminal GST; dsDNA, one strand shown. The method in brief: as §1

For another assay, the target named is CRX (Homo sapiens, UniProt O43186 1-299). The conditions noted are these: protein: recombinant; tags: N-terminal GST; dsDNA, one strand shown. The method in brief: as §1
CRX, sequence (O43186 whole entry): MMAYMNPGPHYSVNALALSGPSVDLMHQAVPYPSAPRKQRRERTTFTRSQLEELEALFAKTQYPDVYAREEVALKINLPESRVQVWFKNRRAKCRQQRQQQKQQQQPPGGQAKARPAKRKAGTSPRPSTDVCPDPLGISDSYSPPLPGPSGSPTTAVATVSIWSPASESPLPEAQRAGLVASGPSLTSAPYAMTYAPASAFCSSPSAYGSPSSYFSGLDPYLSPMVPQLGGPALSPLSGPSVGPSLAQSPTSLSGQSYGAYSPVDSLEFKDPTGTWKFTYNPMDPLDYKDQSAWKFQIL
The target of a further assay is ETV1 (Homo sapiens, UniProt P50549 1-477). The conditions noted are these: protein: recombinant; tags: N-terminal GST; dsDNA, one strand shown. The method in brief:
as §1

A further assay has as its target T6, ERF (Homo sapiens, UniProt P50548 1-548).
T6 sequence: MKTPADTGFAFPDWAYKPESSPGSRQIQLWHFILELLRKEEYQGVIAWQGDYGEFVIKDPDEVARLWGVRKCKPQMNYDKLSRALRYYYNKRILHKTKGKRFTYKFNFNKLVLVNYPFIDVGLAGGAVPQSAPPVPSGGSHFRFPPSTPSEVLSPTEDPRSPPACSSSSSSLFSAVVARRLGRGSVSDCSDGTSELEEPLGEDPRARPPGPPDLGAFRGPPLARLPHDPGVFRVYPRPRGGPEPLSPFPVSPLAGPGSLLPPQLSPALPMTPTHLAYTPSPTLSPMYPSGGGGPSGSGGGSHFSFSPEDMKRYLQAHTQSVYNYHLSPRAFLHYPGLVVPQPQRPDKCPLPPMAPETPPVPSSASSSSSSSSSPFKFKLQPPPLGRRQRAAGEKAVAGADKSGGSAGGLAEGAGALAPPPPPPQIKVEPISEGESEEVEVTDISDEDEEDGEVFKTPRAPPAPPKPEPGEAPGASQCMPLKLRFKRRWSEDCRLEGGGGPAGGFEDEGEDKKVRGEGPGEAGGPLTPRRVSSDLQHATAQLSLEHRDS
The settings on record: protein: recombinant; tags: N-terminal GST; dsDNA, one strand shown. An outline of the steps: as §1

Another assay has as its target T7, ETV3L (Homo sapiens, UniProt Q6ZN32 1-361).
T7 sequence: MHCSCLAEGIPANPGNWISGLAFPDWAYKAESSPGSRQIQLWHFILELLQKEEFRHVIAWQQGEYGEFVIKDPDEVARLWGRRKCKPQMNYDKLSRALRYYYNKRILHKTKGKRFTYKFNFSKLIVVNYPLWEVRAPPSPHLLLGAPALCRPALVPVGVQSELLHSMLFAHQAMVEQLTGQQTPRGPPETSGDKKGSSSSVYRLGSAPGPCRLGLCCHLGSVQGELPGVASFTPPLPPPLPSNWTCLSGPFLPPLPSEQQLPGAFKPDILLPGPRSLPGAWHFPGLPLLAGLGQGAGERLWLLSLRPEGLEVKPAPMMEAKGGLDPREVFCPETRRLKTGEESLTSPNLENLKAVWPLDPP
The settings on record: protein: recombinant; tags: N-terminal GST; dsDNA, one strand shown. An outline of the steps: as §1

Another assay addresses T8, ETS2 (Homo sapiens, UniProt P15036 1-469).
T8 sequence: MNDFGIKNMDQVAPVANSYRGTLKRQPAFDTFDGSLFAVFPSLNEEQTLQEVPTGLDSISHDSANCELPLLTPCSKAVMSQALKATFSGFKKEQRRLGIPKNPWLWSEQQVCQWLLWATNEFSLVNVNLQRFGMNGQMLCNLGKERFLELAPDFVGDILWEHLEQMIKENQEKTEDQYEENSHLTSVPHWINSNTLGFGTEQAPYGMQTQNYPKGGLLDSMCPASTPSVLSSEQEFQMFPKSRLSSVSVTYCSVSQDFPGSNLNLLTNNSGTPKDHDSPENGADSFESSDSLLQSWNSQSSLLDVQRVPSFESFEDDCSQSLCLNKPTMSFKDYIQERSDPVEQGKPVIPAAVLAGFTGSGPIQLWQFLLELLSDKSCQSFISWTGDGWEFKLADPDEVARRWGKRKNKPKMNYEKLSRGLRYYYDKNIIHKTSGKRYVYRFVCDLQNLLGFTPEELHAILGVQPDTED
The conditions noted are these: protein: recombinant; tags: N-terminal GST; dsDNA, one strand shown. The method in brief: as §1

Another assay has as its target T9, SPDEF (Homo sapiens, UniProt O95238 1-335).
T9 sequence: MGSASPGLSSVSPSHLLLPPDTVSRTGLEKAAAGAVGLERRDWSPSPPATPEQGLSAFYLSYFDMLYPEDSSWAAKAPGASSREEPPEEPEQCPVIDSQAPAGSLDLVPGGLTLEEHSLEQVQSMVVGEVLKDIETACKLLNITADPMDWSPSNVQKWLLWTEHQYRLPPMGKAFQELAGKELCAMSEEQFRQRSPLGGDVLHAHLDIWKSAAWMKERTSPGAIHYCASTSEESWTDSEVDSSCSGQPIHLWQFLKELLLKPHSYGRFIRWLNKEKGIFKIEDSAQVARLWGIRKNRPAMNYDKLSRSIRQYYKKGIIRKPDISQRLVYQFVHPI
The settings on record: protein: recombinant; tags: N-terminal GST; dsDNA, one strand shown. The method in brief: as §1

The target of another assay is T10, ETV7 (Homo sapiens, UniProt Q9Y603 1-341).
T10 sequence: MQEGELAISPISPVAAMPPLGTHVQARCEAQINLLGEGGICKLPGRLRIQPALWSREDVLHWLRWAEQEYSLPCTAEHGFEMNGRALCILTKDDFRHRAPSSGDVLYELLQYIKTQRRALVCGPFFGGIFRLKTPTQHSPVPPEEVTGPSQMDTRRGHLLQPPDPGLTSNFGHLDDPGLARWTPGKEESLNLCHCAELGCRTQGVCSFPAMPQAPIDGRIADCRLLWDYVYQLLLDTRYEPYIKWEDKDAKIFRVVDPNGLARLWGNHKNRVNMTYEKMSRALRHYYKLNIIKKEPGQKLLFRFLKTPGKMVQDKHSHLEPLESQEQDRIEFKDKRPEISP
The settings on record: protein: recombinant; tags: N-terminal GST; dsDNA, one strand shown. An outline of the steps: as §1

In another assay the target is T11, ELF5 (Homo sapiens, UniProt Q9UKW6-2 1-255).
T11 sequence: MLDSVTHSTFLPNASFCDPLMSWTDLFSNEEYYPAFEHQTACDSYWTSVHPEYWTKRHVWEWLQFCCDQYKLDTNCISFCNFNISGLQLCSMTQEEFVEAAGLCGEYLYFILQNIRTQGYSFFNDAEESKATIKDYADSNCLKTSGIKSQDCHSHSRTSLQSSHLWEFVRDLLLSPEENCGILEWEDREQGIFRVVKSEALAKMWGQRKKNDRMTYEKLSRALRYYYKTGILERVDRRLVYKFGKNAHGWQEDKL
The conditions noted are these: protein: recombinant; tags: N-terminal GST; dsDNA, one strand shown. The method in brief: as §1

For a further assay, the target named is T12, ETV3 (Homo sapiens, UniProt P41162-2 1-143).
T12 sequence: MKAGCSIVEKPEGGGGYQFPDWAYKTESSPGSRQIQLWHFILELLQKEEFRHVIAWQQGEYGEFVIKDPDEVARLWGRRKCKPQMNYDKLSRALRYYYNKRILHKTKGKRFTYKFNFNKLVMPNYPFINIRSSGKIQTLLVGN
The conditions noted are these: protein: recombinant; tags: N-terminal GST; dsDNA, one strand shown. An outline of the steps:
as §1

A further assay has as its target ETV6 (Homo sapiens, UniProt P41212 1-452). The conditions noted are these: protein: recombinant; tags: N-terminal GST; dsDNA, one strand shown. An outline of the steps:
as §1

ETV6, sequence (P41212 whole entry): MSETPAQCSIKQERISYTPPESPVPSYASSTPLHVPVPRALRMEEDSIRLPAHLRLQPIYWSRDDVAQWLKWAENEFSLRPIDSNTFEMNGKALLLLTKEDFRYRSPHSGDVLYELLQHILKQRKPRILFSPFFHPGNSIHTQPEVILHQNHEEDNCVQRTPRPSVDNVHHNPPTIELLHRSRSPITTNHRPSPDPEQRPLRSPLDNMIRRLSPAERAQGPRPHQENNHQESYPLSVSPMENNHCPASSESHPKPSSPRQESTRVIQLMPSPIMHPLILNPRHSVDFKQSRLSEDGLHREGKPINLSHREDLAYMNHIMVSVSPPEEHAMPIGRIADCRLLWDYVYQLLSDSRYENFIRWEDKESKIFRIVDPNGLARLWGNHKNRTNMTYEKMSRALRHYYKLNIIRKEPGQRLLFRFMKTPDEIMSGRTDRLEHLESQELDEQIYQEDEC
ELF4, sequence (Q99607 whole entry): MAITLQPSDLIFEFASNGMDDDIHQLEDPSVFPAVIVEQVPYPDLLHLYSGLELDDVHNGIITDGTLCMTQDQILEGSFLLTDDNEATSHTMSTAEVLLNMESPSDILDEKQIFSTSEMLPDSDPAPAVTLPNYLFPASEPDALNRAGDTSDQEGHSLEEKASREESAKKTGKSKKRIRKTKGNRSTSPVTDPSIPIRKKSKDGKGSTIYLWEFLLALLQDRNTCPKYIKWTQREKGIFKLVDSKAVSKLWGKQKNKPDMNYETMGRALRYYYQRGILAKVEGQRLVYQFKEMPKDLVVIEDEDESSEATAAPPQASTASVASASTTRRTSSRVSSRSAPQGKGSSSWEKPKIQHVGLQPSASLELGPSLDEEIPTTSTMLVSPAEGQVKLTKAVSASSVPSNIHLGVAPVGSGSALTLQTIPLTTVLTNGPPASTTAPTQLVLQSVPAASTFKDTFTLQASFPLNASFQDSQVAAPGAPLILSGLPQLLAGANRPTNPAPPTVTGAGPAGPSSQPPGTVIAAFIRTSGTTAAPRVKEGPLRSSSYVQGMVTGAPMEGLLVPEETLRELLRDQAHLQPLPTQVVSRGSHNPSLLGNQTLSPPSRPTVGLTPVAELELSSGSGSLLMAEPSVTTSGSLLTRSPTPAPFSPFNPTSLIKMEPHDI
ETV1, sequence (P50549 whole entry): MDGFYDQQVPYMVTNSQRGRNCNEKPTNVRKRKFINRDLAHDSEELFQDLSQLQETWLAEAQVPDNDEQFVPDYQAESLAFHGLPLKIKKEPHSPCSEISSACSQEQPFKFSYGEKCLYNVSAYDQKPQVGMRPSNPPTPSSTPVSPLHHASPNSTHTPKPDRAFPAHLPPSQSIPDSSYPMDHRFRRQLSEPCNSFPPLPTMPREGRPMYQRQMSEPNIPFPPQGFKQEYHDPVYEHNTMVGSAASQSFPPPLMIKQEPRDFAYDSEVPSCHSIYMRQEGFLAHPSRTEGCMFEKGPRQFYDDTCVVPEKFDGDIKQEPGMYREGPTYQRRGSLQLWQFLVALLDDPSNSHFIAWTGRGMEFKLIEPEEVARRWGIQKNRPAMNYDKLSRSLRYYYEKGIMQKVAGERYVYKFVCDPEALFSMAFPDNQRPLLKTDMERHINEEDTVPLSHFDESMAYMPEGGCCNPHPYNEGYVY
HSF1, sequence (Q00613 whole entry): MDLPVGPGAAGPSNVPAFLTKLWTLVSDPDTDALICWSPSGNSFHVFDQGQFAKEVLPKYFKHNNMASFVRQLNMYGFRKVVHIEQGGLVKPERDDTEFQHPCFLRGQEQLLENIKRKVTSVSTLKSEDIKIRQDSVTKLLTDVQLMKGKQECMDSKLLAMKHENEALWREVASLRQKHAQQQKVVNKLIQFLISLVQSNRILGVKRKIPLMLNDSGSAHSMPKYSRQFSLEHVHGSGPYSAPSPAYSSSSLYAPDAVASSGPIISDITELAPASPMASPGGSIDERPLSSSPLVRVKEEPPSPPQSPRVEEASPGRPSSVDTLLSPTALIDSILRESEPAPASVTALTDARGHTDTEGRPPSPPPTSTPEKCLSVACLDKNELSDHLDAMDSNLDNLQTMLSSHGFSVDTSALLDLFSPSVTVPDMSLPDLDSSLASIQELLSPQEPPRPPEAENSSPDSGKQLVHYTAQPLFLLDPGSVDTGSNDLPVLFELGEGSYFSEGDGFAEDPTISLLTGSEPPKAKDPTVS

Regarding ATATGC, the binding signal with FEV is 1.11 fold enrichment (6-mer frequency, TF over GST control); in the assay with ETV5, 1.15 fold enrichment (6-mer frequency, TF over GST control); with HSF1, 1.01 fold enrichment (6-mer frequency, TF over GST control); with SPIC it was 1.4 fold enrichment (6-mer frequency, TF over GST control); with ELF4, 1.1 fold enrichment (6-mer frequency, TF over GST control); with ELK4, 1.28 fold enrichment (6-mer frequency, TF over GST control). For the same sequence, the binding signal with ETV2 is 1.06 fold enrichment (6-mer frequency, TF over GST control); with ELF3, 1.09 fold enrichment (6-mer frequency, TF over GST control); in the assay with CRX, 1.01 fold enrichment (6-mer frequency, TF over GST control); in the assay with ETV1, 1.11 fold enrichment (6-mer frequency, TF over GST control); with ERF it was 1.15 fold enrichment (6-mer frequency, TF over GST control); in the assay with ETV3L it was 1.11 fold enrichment (6-mer frequency, TF over GST control). The binding signal is 1.19 fold enrichment (6-mer frequency, TF over GST control) in the assay with ETS2; 1.14 fold enrichment (6-mer frequency, TF over GST control) with SPDEF; 1.11 fold enrichment (6-mer frequency, TF over GST control) in the assay with ETV7; 1.12 fold enrichment (6-mer frequency, TF over GST control) in the assay with ELF5; 1.16 fold enrichment (6-mer frequency, TF over GST control) in the assay with ETV3; 1.12 fold enrichment (6-mer frequency, TF over GST control) with ETV6.
